In paper PMC9911399, “Two distinct binding modes provide the RNA-binding protein RbFox with extraordinary sequence specificity”:
Numbering of substitutions follows the chain as printed; changes in the protein carry UniProt numbers. The full ranking holds about 16,000 sequences; the median of “ka relative to ugcaugu” is about 0.096, and the highest 2% start at about 0.35. Only a selection was taken, and the highest values are over-represented in it overall.

B1: CAUACAC (DNA:RNA)
RNA: GGGAGACCGGAAUUCAGAUUGUCCCAUACACUUAAAUCCCGUCGUAGCCACCA
DNA 1: CAATCTGAATTCCGGTCTCCC
DNA 2: TGGTGGCTACGACGGGATT
B2: GUCUAGC (DNA:RNA)
RNA: B1 RNA with C25G, A26U, U27C, A28U, C29A, A30G
DNA 1: CAATCTGAATTCCGGTCTCCC
DNA 2: TGGTGGCTACGACGGGATT
B3: UUCCCGC (DNA:RNA)
RNA: B1 RNA with C25U, A26U, U27C, A28C, A30G
DNA 1: CAATCTGAATTCCGGTCTCCC
DNA 2: TGGTGGCTACGACGGGATT
B4: CCCGCGA (DNA:RNA)
RNA: B1 RNA with A26C, U27C, A28G, A30G, C31A
DNA 1: CAATCTGAATTCCGGTCTCCC
DNA 2: TGGTGGCTACGACGGGATT
B5: CAUUCUU (DNA:RNA)
RNA: B1 RNA with A28U, A30U, C31U
DNA 1: CAATCTGAATTCCGGTCTCCC
DNA 2: TGGTGGCTACGACGGGATT
B6: AAAGCCC (DNA:RNA)
RNA: B1 RNA with C25A, U27A, A28G, A30C
DNA 1: CAATCTGAATTCCGGTCTCCC
DNA 2: TGGTGGCTACGACGGGATT
B7: ACGCAGA (DNA:RNA)
RNA: GGGAGACCGGAAUUCAGAUUGUCCACGCAGAUUAAAUCCCGUCGUAGCCACCA
DNA 1: CAATCTGAATTCCGGTCTCCC
DNA 2: TGGTGGCTACGACGGGATT
B8: ACGCGUC (DNA:RNA)
RNA: B7 RNA with A29G, G30U, A31C
DNA 1: CAATCTGAATTCCGGTCTCCC
DNA 2: TGGTGGCTACGACGGGATT
B9: ACGCAUG (DNA:RNA)
RNA: B7 RNA with G30U, A31G
DNA 1: CAATCTGAATTCCGGTCTCCC
DNA 2: TGGTGGCTACGACGGGATT
B10: ACGCGCA (DNA:RNA)
RNA: B7 RNA with A29G, G30C
DNA 1: CAATCTGAATTCCGGTCTCCC
DNA 2: TGGTGGCTACGACGGGATT
B11: ACGCAUA (DNA:RNA)
RNA: B7 RNA with G30U
DNA 1: CAATCTGAATTCCGGTCTCCC
DNA 2: TGGTGGCTACGACGGGATT
B12: ACGCAUC (DNA:RNA)
RNA: B7 RNA with G30U, A31C
DNA 1: CAATCTGAATTCCGGTCTCCC
DNA 2: TGGTGGCTACGACGGGATT
B13: UCAUUGC (DNA:RNA)
RNA: B7 RNA with A25U, G27A, C28U, A29U, A31C
DNA 1: CAATCTGAATTCCGGTCTCCC
DNA 2: TGGTGGCTACGACGGGATT
B14: GAUAGUG (DNA:RNA)
RNA: B1 RNA with C25G, C29G, A30U, C31G
DNA 1: CAATCTGAATTCCGGTCTCCC
DNA 2: TGGTGGCTACGACGGGATT
B15: CGAUAGA (DNA:RNA)
RNA: B7 RNA with A25C, C26G, G27A, C28U
DNA 1: CAATCTGAATTCCGGTCTCCC
DNA 2: TGGTGGCTACGACGGGATT
B16: UGGUAUG (DNA:RNA)
RNA: B7 RNA with A25U, C26G, C28U, G30U, A31G
DNA 1: CAATCTGAATTCCGGTCTCCC
DNA 2: TGGTGGCTACGACGGGATT
B17: UGGUAUC (DNA:RNA)
RNA: B7 RNA with A25U, C26G, C28U, G30U, A31C
DNA 1: CAATCTGAATTCCGGTCTCCC
DNA 2: TGGTGGCTACGACGGGATT
B18: UGGUAGC (DNA:RNA)
RNA: B7 RNA with A25U, C26G, C28U, A31C
DNA 1: CAATCTGAATTCCGGTCTCCC
DNA 2: TGGTGGCTACGACGGGATT
B19: UGGUAUA (DNA:RNA)
RNA: B7 RNA with A25U, C26G, C28U, G30U
DNA 1: CAATCTGAATTCCGGTCTCCC
DNA 2: TGGTGGCTACGACGGGATT
B20: UGGUAGA (DNA:RNA)
RNA: B7 RNA with A25U, C26G, C28U
DNA 1: CAATCTGAATTCCGGTCTCCC
DNA 2: TGGTGGCTACGACGGGATT
B21: UGGUAAA (DNA:RNA)
RNA: B7 RNA with A25U, C26G, C28U, G30A
DNA 1: CAATCTGAATTCCGGTCTCCC
DNA 2: TGGTGGCTACGACGGGATT
B22: ACUUGAG (DNA:RNA)
RNA: B7 RNA with G27U, C28U, A29G, G30A, A31G
DNA 1: CAATCTGAATTCCGGTCTCCC
DNA 2: TGGTGGCTACGACGGGATT
B23: AGGGUAC (DNA:RNA)
RNA: B7 RNA with C26G, C28G, A29U, G30A, A31C
DNA 1: CAATCTGAATTCCGGTCTCCC
DNA 2: TGGTGGCTACGACGGGATT
B24: UUAACCU (DNA:RNA)
RNA: B1 RNA with C25U, A26U, U27A, A30C, C31U
DNA 1: CAATCTGAATTCCGGTCTCCC
DNA 2: TGGTGGCTACGACGGGATT
B25: UCCAUCA (DNA:RNA)
RNA: B7 RNA with A25U, G27C, C28A, A29U, G30C
DNA 1: CAATCTGAATTCCGGTCTCCC
DNA 2: TGGTGGCTACGACGGGATT
B26: GGCAGCU (DNA:RNA)
RNA: B1 RNA with C25G, A26G, U27C, C29G, A30C, C31U
DNA 1: CAATCTGAATTCCGGTCTCCC
DNA 2: TGGTGGCTACGACGGGATT
B27: GUCGAGC (DNA:RNA)
RNA: B7 RNA with A25G, C26U, G27C, C28G, A31C
DNA 1: CAATCTGAATTCCGGTCTCCC
DNA 2: TGGTGGCTACGACGGGATT
B28: GCAUAGC (DNA:RNA)
RNA: B7 RNA with A25G, G27A, C28U, A31C
DNA 1: CAATCTGAATTCCGGTCTCCC
DNA 2: TGGTGGCTACGACGGGATT
B29: CCAUGGU (DNA:RNA)
RNA: B7 RNA with A25C, G27A, C28U, A29G, A31U
DNA 1: CAATCTGAATTCCGGTCTCCC
DNA 2: TGGTGGCTACGACGGGATT
B30: GGCAUGG (DNA:RNA)
RNA: B7 RNA with A25G, C26G, G27C, C28A, A29U, A31G
DNA 1: CAATCTGAATTCCGGTCTCCC
DNA 2: TGGTGGCTACGACGGGATT
B31: GCAAUGG (DNA:RNA)
RNA: B7 RNA with A25G, G27A, C28A, A29U, A31G
DNA 1: CAATCTGAATTCCGGTCTCCC
DNA 2: TGGTGGCTACGACGGGATT
B32: GUCAUGG (DNA:RNA)
RNA: B7 RNA with A25G, C26U, G27C, C28A, A29U, A31G
DNA 1: CAATCTGAATTCCGGTCTCCC
DNA 2: TGGTGGCTACGACGGGATT
B33: GCAUUGG (DNA:RNA)
RNA: B7 RNA with A25G, G27A, C28U, A29U, A31G
DNA 1: CAATCTGAATTCCGGTCTCCC
DNA 2: TGGTGGCTACGACGGGATT
B34: GCAUGGU (DNA:RNA)
RNA: B7 RNA with A25G, G27A, C28U, A29G, A31U
DNA 1: CAATCTGAATTCCGGTCTCCC
DNA 2: TGGTGGCTACGACGGGATT
B35: GCCAUGG (DNA:RNA)
RNA: B7 RNA with A25G, G27C, C28A, A29U, A31G
DNA 1: CAATCTGAATTCCGGTCTCCC
DNA 2: TGGTGGCTACGACGGGATT
B36: CGCAUGG (DNA:RNA)
RNA: B1 RNA with A26G, U27C, C29U, A30G, C31G
DNA 1: CAATCTGAATTCCGGTCTCCC
DNA 2: TGGTGGCTACGACGGGATT
B37: GCAUGGC (DNA:RNA)
RNA: B7 RNA with A25G, G27A, C28U, A29G, A31C
DNA 1: CAATCTGAATTCCGGTCTCCC
DNA 2: TGGTGGCTACGACGGGATT
B38: GCAUGGG (DNA:RNA)
RNA: B7 RNA with A25G, G27A, C28U, A29G, A31G
DNA 1: CAATCTGAATTCCGGTCTCCC
DNA 2: TGGTGGCTACGACGGGATT
B39: GCAUGGA (DNA:RNA)
RNA: B7 RNA with A25G, G27A, C28U, A29G
DNA 1: CAATCTGAATTCCGGTCTCCC
DNA 2: TGGTGGCTACGACGGGATT

The binders below were run against T1, RBFOX1 RRM RbFoxmut (Fox-RRM*) (Homo sapiens, UniProt Q9NWB1 109-208, R118D;E147R;N151S;E152T) (assay: EMSA; HiTS-Eq, 1 nM pool, 10 min; buffer printed only for the single-RNA assays: 10 mM Tris pH 7.5, 150 mM NaCl, 3.4 mM EDTA, 0.001% NP-40, 30 C). Conditions: tags: His6 N-terminal (pET28a); label: 5' 32P.
T1 sequence: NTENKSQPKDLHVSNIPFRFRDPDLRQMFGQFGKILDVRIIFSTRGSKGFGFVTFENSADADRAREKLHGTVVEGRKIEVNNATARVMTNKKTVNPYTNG
In short: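 Relative association constants, normalised to the cognate motif, were derived by comparing read counts of each RNA species with those of the control reaction. The RNA sequenced was the free fraction, separated by 8% native PAGE after a 10 min equilibration in 50 µL of 1 nM 5′-radiolabelled RNA (7 randomized nucleotides) with increasing concentrations of purified wild-type or mutant RbFox RRM.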
With B1 the binding signal was 0.0927 KA relative to UGCAUGU. For B2, the binding signal was 0.0934 KA relative to UGCAUGU. In the case of B3, the binding signal is reported as 0.0732 KA relative to UGCAUGU. With B4 the binding signal was 0.0823 KA relative to UGCAUGU. With B5 the binding signal was 0.101 KA relative to UGCAUGU. With B6 the binding signal was 0.066 KA relative to UGCAUGU. With B7 the binding signal was 0.106 KA relative to UGCAUGU. With B8 the binding signal was 0.0969 KA relative to UGCAUGU. B9 was tested, and the binding signal was 0.844 KA relative to UGCAUGU. For B10, the binding signal was 0.15 KA relative to UGCAUGU. In the case of B11, the binding signal is reported as 0.152 KA relative to UGCAUGU. With B12 the binding signal was 0.355 KA relative to UGCAUGU. With B13 the binding signal was 0.12 KA relative to UGCAUGU. For B14, the binding signal was 0.126 KA relative to UGCAUGU. B15 was tested, and the binding signal was 0.101 KA relative to UGCAUGU. In the case of B16, the binding signal is reported as 1.27 KA relative to UGCAUGU. With B17 the binding signal was 0.356 KA relative to UGCAUGU. For B18, the binding signal was 0.102 KA relative to UGCAUGU. For B19, the binding signal was 0.157 KA relative to UGCAUGU. B20 was tested, and the binding signal was 0.128 KA relative to UGCAUGU. B21 was tested, and the binding signal was 0.0843 KA relative to UGCAUGU. In the case of B22, the binding signal is reported as 0.13 KA relative to UGCAUGU. In the case of B23, the binding signal is reported as 0.106 KA relative to UGCAUGU. With B24 the binding signal was 0.0822 KA relative to UGCAUGU. In the case of B25, the binding signal is reported as 0.0673 KA relative to UGCAUGU. In the case of B26, the binding signal is reported as 0.0642 KA relative to UGCAUGU. For B27, the binding signal was 0.0952 KA relative to UGCAUGU. B28 was tested, and the binding signal was 0.126 KA relative to UGCAUGU. In the case of B29, the binding signal is reported as 0.125 KA relative to UGCAUGU. In the case of B30, the binding signal is reported as 0.524 KA relative to UGCAUGU. With B31 the binding signal was 0.0714 KA relative to UGCAUGU. For B32, the binding signal was 0.154 KA relative to UGCAUGU. With B33 the binding signal was 0.179 KA relative to UGCAUGU. B34 was tested, and the binding signal was 0.753 KA relative to UGCAUGU. For B35, the binding signal was 0.12 KA relative to UGCAUGU. In the case of B36, the binding signal is reported as 0.804 KA relative to UGCAUGU. In the case of B37, the binding signal is reported as 0.497 KA relative to UGCAUGU. For B38, the binding signal was 0.322 KA relative to UGCAUGU. With B39 the binding signal was 0.23 KA relative to UGCAUGU.
